# Results as given in PubChem BioAssay (NCATS).
# Results filed as inconclusive are left out. Where a call stands in place of a potency, no number is given. A number with no mark means an inactive call. Calls of active or inactive are those of the source. Calls follow the shape of the dose curve; as a rule, active = well fitted curve in the direction sought with a large enough effect; inconclusive = small, poorly fitted or top-dose-only effect, or another doubt; inactive = no such curve, though single readings can be large; an effect the other way counts as inactive or inconclusive.
# Legend:
# [1] = target: Glutathione peroxidase 1 (Homo sapiens) (UniProt P07203); test: Primary qHTS Assay for Inhibitors of Recombinant Selenoprotein Glutathione Peroxidase 1 (GPX1) (AID 1845191); also: nearly all actives have a fitted effect of over 65% in size; also: potency is read from the fitted curve at half-maximal effect
# In short: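 GR-coupled assay: compounds preincubated 30 min at room temperature with GPX1, then reaction started with CHP; final 10 nM GPX1, 1 mM GSH, 0.5 mM CHP, 0.5 mM NADPH, 100 nM GR, 0.01% BSA, pH 7.5 Tris buffer. NADPH fluorescence (340/450 nm) read at 0 and 15 min.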
# [2] = target: Phospholipid hydroperoxide glutathione peroxidase GPX4 (Homo sapiens) (UniProt P36969); test: Primary qHTS Assay for Inhibitors of Recombinant Selenoprotein Glutathione Peroxidase 4 (GPX4) (AID 1845192); also: nearly all actives have a fitted effect of over 65% in size; as to activity change, negative = inhibition: series mostly up to about 50 µM
# In short: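 GR-coupled assay: recombinant GPX4 preincubated 30 min with compound at room temperature; final 200 nM GPX4, 1 mM GSH, 0.5 mM cumene hydroperoxide, 0.5 mM NADPH, 100 nM GR, 0.01% BSA, pH 7.5 Tris. NADPH fluorescence (340/450 nm) read at 0 and 15 min.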
# [3] = target: Metallo-beta-lactamase type 2 (Klebsiella pneumoniae) (UniProt C7C422); test: qHTS to identify inhibitors of the New Delhi Metallo-beta-lactamase (NDM): assay validation screen against the NCATS LOPAC Collection (AID 1794843);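 also: nitrocefin turnover by NDM-1 measured as 485 nm absorbance at plateau; series mostly up to about 38 µM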
# In short: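 Enzyme 2 nM final, 50 mM HEPES pH 7.0, 1 uM ZnSO4, 0.01% Tween20; cpds in DMSO, preincub w/ enzyme; + nitrocefin (50 uM stock); A485 at plateau; no-enzyme column as blank.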
# Metallo-beta-lactamase type 2 (Klebsiella pneumoniae), sequence (C7C422 whole entry, looked up): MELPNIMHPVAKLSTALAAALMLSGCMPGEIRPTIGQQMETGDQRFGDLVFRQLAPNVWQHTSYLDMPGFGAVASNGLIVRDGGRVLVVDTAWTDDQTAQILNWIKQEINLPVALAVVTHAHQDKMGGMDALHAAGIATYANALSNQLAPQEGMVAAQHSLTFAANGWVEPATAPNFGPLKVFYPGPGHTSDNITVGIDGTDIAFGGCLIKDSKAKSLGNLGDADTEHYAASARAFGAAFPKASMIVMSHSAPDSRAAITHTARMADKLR
# Phospholipid hydroperoxide glutathione peroxidase GPX4 (Homo sapiens), sequence (P36969 whole entry, looked up): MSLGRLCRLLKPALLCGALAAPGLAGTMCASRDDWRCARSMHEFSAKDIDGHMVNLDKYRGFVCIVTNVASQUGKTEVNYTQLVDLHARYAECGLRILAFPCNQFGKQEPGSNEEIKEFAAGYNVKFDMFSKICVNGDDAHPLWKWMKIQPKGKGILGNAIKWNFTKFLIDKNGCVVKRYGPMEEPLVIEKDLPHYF
# Glutathione peroxidase 1 (Homo sapiens), sequence (P07203 whole entry, looked up): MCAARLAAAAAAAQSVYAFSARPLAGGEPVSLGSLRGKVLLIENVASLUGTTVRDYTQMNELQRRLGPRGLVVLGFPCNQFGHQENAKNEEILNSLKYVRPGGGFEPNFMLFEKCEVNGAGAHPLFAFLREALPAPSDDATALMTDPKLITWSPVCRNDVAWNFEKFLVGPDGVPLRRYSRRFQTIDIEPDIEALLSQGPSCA
smiles,measurement,setting,value
CC[N+](CC)(CCNC(=O)C(=O)NCC[N+](CC)(CC)Cc1ccccc1Cl)Cc1ccccc1Cl,Potency,[1],inactive
same,Potency,[2],inactive
CNCCC(Oc1ccccc1C)c1ccccc1 (configuration not stated),outcome,[3],inactive
same,Potency,[1],inactive
same,Potency,[2],inactive
O=C(O)c1cc2cc(Cc3cccnc3)ccc2o1,outcome,[3],inactive
same,Potency,[2],inactive
NC(CO)(CO)CO,Potency,[1],inactive
same,Potency,[2],inactive
CN1C2CCC1CC(OC(=O)c1c[nH]c3ccccc13)C2 (configuration not stated),outcome,[3],inactive
same,Potency,[1],inactive
same,Potency,[2],inactive
Cc1nc2n(c(=O)c1CCN1CCC(c3noc4cc(F)ccc34)CC1)CCC[C@H]2O,Potency,[1],inactive
same,Potency,[2],inactive
O=C1c2ccccc2C(=O)C1c1ccccc1,Potency,[1],inactive
same,Potency,[2],inactive
O=c1[nH]c(=O)n([C@H]2C[C@H](O)[C@@H](CO)O2)cc1C(F)(F)F,Potency,[1],inactive
same,Potency,[2],inactive
C[N+]1(CCCCC[N+]2(C)CCCC2)CCCC1,outcome,[3],inactive
same,Potency,[1],inactive
same,Potency,[2],inactive
NC(=O)c1cc[n+](CC2=C(C(=O)[O-])N3C(=O)[C@@H](NC(=O)Cc4cccs4)[C@H]3SC2)cc1,Potency,[1],10.1 µM (active)
CCCCOc1cc(C(=O)NCCN(CC)CC)c2ccccc2n1,Potency,[1],inactive
same,Potency,[2],inactive
CNCCC=C1c2ccccc2CCc2ccccc21,outcome,[3],inactive
same,Potency,[2],inactive
CCCCOc1ccc(C(=O)CCN2CCCCC2)cc1,Potency,[1],inactive
same,Potency,[2],inactive
OC(CCN1CCCCC1)(c1ccccc1)c1ccccc1,Potency,[1],inactive
same,Potency,[2],inactive
CCCC1O[C@@H]2C[C@H]3[C@@H]4CCC5=CC(=O)C=C[C@]5(C)[C@H]4[C@@H](O)C[C@]3(C)[C@]2(C(=O)CO)O1 (some centres not stated),outcome,[3],inactive
same,Potency,[2],inactive
COc1c(C)c2c(c(O)c1C/C=C(\C)CCC(=O)O)C(=O)OC2,Potency,[1],inactive
same,Potency,[2],inactive
COC(=O)[C@@H]1CC2=CC(=O)CC[C@]2(C)[C@@]23O[C@@H]2C[C@@]2(C)[C@@H](CC[C@@]24CCC(=O)O4)[C@H]13,Potency,[1],inactive
same,Potency,[2],inactive
O=C(OCCOCCO)c1ccccc1Nc1cccc(C(F)(F)F)c1,Potency,[1],inactive
same,Potency,[2],inactive
Cc1ccnc(NS(=O)(=O)c2ccc(N)cc2)n1,Potency,[1],inactive
same,Potency,[2],inactive
Oc1c(I)cc(I)c2cccnc12,Potency,[1],inactive
same,Potency,[2],inactive
CN1CCN(CCCN2c3ccccc3Sc3ccc(S(=O)(=O)N(C)C)cc32)CC1,Potency,[1],inactive
same,Potency,[2],inactive
CCCCC(=O)O[C@]1(C(=O)CO)CC[C@H]2[C@@H]3CCC4=CC(=O)CC[C@]4(C)[C@H]3[C@@H](O)C[C@@]21C,Potency,[1],inactive
same,Potency,[2],inactive
CCCN1CCCC[C@H]1C(=O)Nc1c(C)cccc1C,Potency,[1],inactive
same,Potency,[2],inactive
COC(=O)[C@H]1[C@H]2C[C@H]3c4[nH]c5ccccc5c4CCN3C[C@H]2CC[C@@H]1O,Potency,[1],inactive
same,Potency,[2],inactive
COc1cc2c(cc1OC)[C@@H]1CC(=O)[C@@H](CC(C)C)CN1CC2,Potency,[1],inactive
same,Potency,[2],inactive
O=C(O)CCCCC(=O)O,Potency,[1],inactive
same,Potency,[2],inactive
CCOC(=O)/C=C(C)/C=C/C=C(C)/C=C/c1c(C)cc(OC)c(C)c1C,Potency,[1],inactive
same,Potency,[2],inactive
C[C@]12CC[C@@H]3c4ccc(O)cc4CC[C@H]3[C@@H]1C[C@@H](O)[C@@H]2O,Potency,[1],inactive
same,Potency,[2],inactive
Cc1c(C(N)=O)cc([N+](=O)[O-])cc1[N+](=O)[O-],Potency,[1],inactive
same,Potency,[2],inactive
CN1CCN(C(c2ccccc2)c2ccccc2)CC1,Potency,[1],inactive
same,Potency,[2],inactive
Cc1ccc(C(=O)C(C)CN2CCCCC2)cc1 (configuration not stated),Potency,[1],inactive
same,Potency,[2],inactive
C=C1C[C@H]2[C@@H]3C=C(C)C4=CC(=O)CC[C@]4(C)[C@H]3CC[C@]2(C)[C@@]1(OC(C)=O)C(C)=O,Potency,[1],inactive
same,Potency,[2],inactive
N[C@H](CO)C(=O)O,Potency,[1],inactive
same,Potency,[2],inactive
OC[C@H]1O[C@@H](n2cnc3c(=S)nc[nH]c32)[C@H](O)[C@@H]1O,Potency,[1],inactive
same,Potency,[2],inactive
Cc1onc(-c2c(Cl)cccc2Cl)c1C(=O)N[C@@H]1C(=O)N2[C@@H]1SC(C)(C)[C@@H]2C(=O)O,Potency,[1],inactive
same,Potency,[2],inactive
COc1cc(N)c(Cl)cc1C(=O)NC1CCN(CCCOc2ccc(F)cc2)CC1OC (configuration not stated),Potency,[1],inactive
same,Potency,[2],inactive
COc1ccc(OC)c(C(O)CNC(=O)CN)c1 (configuration not stated),Potency,[1],inactive
same,Potency,[2],inactive
CCC(=O)c1c(O)cc(O)cc1O,Potency,[1],inactive
same,Potency,[2],inactive
CCn1cc(C(=O)O)c(=O)c2cnc(N3CCCC3)nc21,"activity, negative = inhibition",[1],-13.1% [at 9.52 µM]
same,"activity change, negative = inhibition",[2],-6.64% [at 9.73 µM]
CC(=O)c1ccc2c(c1)N(CCCN1CCC(CCO)CC1)c1ccccc1S2,Potency,[1],inactive
same,Potency,[2],inactive
CCCCS(=O)(=O)N[C@@H](Cc1ccc(OCCCCC2CCNCC2)cc1)C(=O)O,Potency,[1],inactive
same,Potency,[2],inactive
O=C(OCC(O)CO)c1ccccc1Nc1ccnc2cc(Cl)ccc12 (configuration not stated),Potency,[1],inactive
same,Potency,[2],inactive
COC1=CC(=O)C[C@@H](C)[C@]12Oc1c(Cl)c(OC)cc(OC)c1C2=O,Potency,[1],inactive
same,Potency,[2],inactive
CC(=O)CC(c1ccc([N+](=O)[O-])cc1)c1c(O)c2ccccc2oc1=O (configuration not stated),Potency,[1],inactive
same,Potency,[2],inactive
CCCCCCCCCCCCCCCCCC(=O)OCC(O)CO (configuration not stated),Potency,[1],inactive
same,Potency,[2],inactive
CCCC(=O)O[C@]1(C(=O)CO)CC[C@H]2[C@@H]3CCC4=CC(=O)CC[C@]4(C)[C@H]3[C@@H](O)C[C@@]21C,Potency,[1],inactive
same,Potency,[2],inactive
O=c1[nH]c(=O)n([C@H]2CCCO2)cc1F,Potency,[1],inactive
same,Potency,[2],inactive
CCOC(=O)c1cccc(N)c1,Potency,[1],inactive
same,Potency,[2],inactive
CC1(C)O[C@@H]2C[C@H]3[C@@H]4C[C@H](F)C5=CC(=O)C=C[C@]5(C)[C@H]4[C@@H](O)C[C@]3(C)[C@]2(C(=O)CO)O1,Potency,[1],inactive
same,Potency,[2],inactive
C[C@@H](CN(C)C)CN1c2ccccc2Sc2ccccc21,Potency,[1],inactive
same,Potency,[2],inactive
Oc1cc(O)c2c(c1)O[C@H](c1ccc(O)c(O)c1)[C@H](O)C2,Potency,[1],inactive
same,Potency,[2],inactive
C[C@H](O)C(=O)Nc1c(I)c(C(=O)NC(CO)CO)c(I)c(C(=O)NC(CO)CO)c1I,Potency,[1],inactive
same,Potency,[2],inactive
CCN(CCCCOC(=O)c1ccc(OC)c(OC)c1)C(C)Cc1ccc(OC)cc1 (configuration not stated),Potency,[1],inactive
same,Potency,[2],inactive
CC1(C)OC[C@@H](COC(=O)CCc2ccc(OC[C@@H](O)CNCCNC(=O)N3CCOCC3)cc2)O1,Potency,[1],inactive
same,Potency,[2],inactive
CN1C(CCl)Nc2cc(Cl)c(S(N)(=O)=O)cc2S1(=O)=O (configuration not stated),Potency,[1],inactive
same,Potency,[2],inactive
